Results from ChEMBL document CHEMBL3988442, “University of Dundee, Small-Polar-MMV Screening Library” (2021).
Hit rate of the full screen: of about 48,000 compounds, about 13,000 (27%) showed an effect of 50% or more. The list shows a part of the results.

Each compound was assayed on Wolbachia pipientis (assay: Anti-Wolbachia Cell-Based Screen). Conditions: 5 µM.
Type: functional
Design: scale not given: in the data most compounds retested in dose-response had high values
`Cc1cn(CC(=O)NC2CCC(C(=O)O)CC2)c2ccccc12` (stereo not drawn) was tested, and the “Percent Effect” value was -7.822%.
With `CN(CC1CCOC1)S(=O)(=O)c1cccc(C(=O)N2CCOCC2)c1` (stereo not drawn) the “Percent Effect” value was 110.2%.
With `Cc1cc(CN2CCC(C3CCN(CCc4ccccc4)CC3)C2)[nH]n1` (stereo not drawn) the “Percent Effect” value was -2.584%.
`CC(C)COCC(NC(=O)c1ccccn1)c1ccco1` (stereo not drawn) was tested, and the “Percent Effect” value was 12.33%.
`O=C1NCc2ccc(NC(=O)C3CCCN3c3nccs3)cc21` (stereo not drawn) was tested, and the “Percent Effect” value was -9.996%.
In the case of `COc1cccc(-c2nc(CNC(C)Cn3cccn3)cs2)c1` (stereo not drawn), the “Percent Effect” value was 12.67%.
In the case of `CCCn1ncc(C(=O)NC2CCN(C3CCOCC3)CC2)c1C`, the “Percent Effect” value was -3.665%.
With `O=C(CCCc1ccccn1)NCC(O)c1c(F)cccc1F` (stereo not drawn) the “Percent Effect” value was 14.04%.
For `CCn1ccnc1CNc1nccc(-c2cn(C)nc2C)n1`, the “Percent Effect” value was -3.456%.
With `CNC(=O)NC(=O)CN1CCN(c2ccc(C(=O)OC)cc2)CC1C` (stereo not drawn) the “Percent Effect” value was 123.3%.
In the case of `OC(CN1CCN(CC2CC2)CC1)c1ccc(Br)cc1` (stereo not drawn), the “Percent Effect” value was 16.18%.
`CN(C)C(=O)c1ccc2c(c1)N(C)C(CC(=O)NCc1ccno1)CO2` (stereo not drawn) was tested, and the “Percent Effect” value was -14.39%.
In the case of `CCn1c(CN2CCCC2)nnc1C1CCN(Cc2ccncc2)CC1`, the “Percent Effect” value was -5.506%.
With `CC(C)Oc1cccc(C(O)CNC(=O)NCc2cccs2)c1` (stereo not drawn) the “Percent Effect” value was -2.917%.
`CCCNC(=O)N1CCc2ccc(S(=O)(=O)N3CCN(C)CC3)cc2C1` was tested, and the “Percent Effect” value was -8.252%.
With `CC1=NN(c2ccc(C(=O)OCCNC(=O)c3ccncc3)cc2)CC1` the “Percent Effect” value was 6.071%.
With `Nc1cccc(C2CN(C(=O)CN3CCOCC3)CCO2)n1` (stereo not drawn) the “Percent Effect” value was 104.8%.
`OCc1ccc(CN2CCC(n3cc(-c4ccsc4)nn3)CC2)o1` was tested, and the “Percent Effect” value was -3.234%.
With `COC(C)c1nc(CN2CCCNCC2)cs1` (stereo not drawn) the “Percent Effect” value was 4.679%.
For `COc1c(CNC2CCC(O)CC2)c(C(C)C)nn1C` (stereo not drawn), the “Percent Effect” value was 106.7%.
For `Cn1cnnc1C1CCCN(C(=O)NCc2ccccc2)C1` (stereo not drawn), the “Percent Effect” value was -1.027%.
`COc1ccccc1-n1cc(C(=O)NCCCn2nc(C)nc2C)cn1` was tested, and the “Percent Effect” value was 95.25%.
With `CCN(C)C[C@@H]1CN(C(=O)c2cc(-c3ccc(F)cc3)n[nH]2)C[C@@H]1CO` the “Percent Effect” value was 95.72%.
With `COc1c(C)cnc(CNC(=O)CCOCc2ccccc2)c1C` the “Percent Effect” value was 7.332%.
`O=C(NC1CCCCC1)c1c(F)cccc1F` was tested, and the “Percent Effect” value was -11.27%.
For `COc1cccc(CCNC(=O)CN2CCN(C)CC2C)c1` (stereo not drawn), the “Percent Effect” value was 5.841%.
`CC(C)c1nc2n(n1)CC(NCc1nnc(-c3ccco3)o1)CC2` (stereo not drawn) was tested, and the “Percent Effect” value was -6.468%.
For `CSCCCN1CC[C@@H](NC(=O)c2cnccn2)[C@H](O)C1`, the “Percent Effect” value was -11.75%.
`Cn1cc(-c2cnc3n2CCC32CCN(S(=O)(=O)C3CC3)CC2)cn1.O=C(O)C(F)(F)F` was tested, and the “Percent Effect” value was 2.089%.
With `O=C(NCCn1cnnc1C1CC1)c1c(O)cc(F)cc1F` the “Percent Effect” value was 120%.
`CN(C)CCNCC1COCc2c(-c3ccnn3C)nnn2C1` (stereo not drawn) was tested, and the “Percent Effect” value was 97.42%.
`CN(CCCc1n[nH]c(N)c1C#N)C(=O)Nc1cc(Cl)cc(Cl)c1` was tested, and the “Percent Effect” value was 9.984%.
In the case of `Cc1ccc(S(=O)(=O)N2CCC(Cn3cc(C(C)(C)N)nn3)CC2)s1`, the “Percent Effect” value was -17.3%.
In the case of `O=C(CC1CCCC1)NCCn1ccc(-c2ccccn2)n1`, the “Percent Effect” value was -10.47%.
For `CC(=O)NCCn1ccnc1-c1cccc(C(C)N(C)C)c1` (stereo not drawn), the “Percent Effect” value was 4.198%.
In the case of `COc1ccc(CN2C[C@@H]3CCCO[C@@H]3[C@H](NS(C)(=O)=O)C2)cc1.O=C(O)C(F)(F)F`, the “Percent Effect” value was -19.78%.
With `CNC(=O)[C@@H]1C[C@@H](n2cc(-c3ccc(Cl)cc3)nn2)CN1` the “Percent Effect” value was 111.1%.
In the case of `Cc1ccc(C(=O)N2CC(C(N)=O)O[C@H](C)C2)c(C)c1` (stereo partly drawn), the “Percent Effect” value was -8.345%.
With `COc1ccc(-n2cnnc2SCCC#N)cn1` the “Percent Effect” value was -2.783%.
For `CC(C)(C)C(=O)N1CCC(c2noc(C3CCC(=O)N3)n2)CC1` (stereo not drawn), the “Percent Effect” value was 136.3%.
`O=c1cc(Cn2ccnc2)nc2n1CCCN(Cc1ccco1)C2` was tested, and the “Percent Effect” value was 5.269%.
For `COCCNC(=O)C1CN(Cc2cccc(C)n2)Cc2ccnn2C1.O=C(O)C(F)(F)F.O=C(O)C(F)(F)F` (stereo not drawn), the “Percent Effect” value was 6.488%.
For `CC(=O)N1CCC(Oc2ccc(Cl)cc2C(=O)N2CCCO2)CC1`, the “Percent Effect” value was 5.175%.
For `O=C(c1ccnnc1)N1CC[C@H]2[C@H]1CCN2S(=O)(=O)C1CC1`, the “Percent Effect” value was -8.086%.
For `Cn1cc(-c2nc(C3CCN(CC4CC4)CC3)cc3c2ncn3C)cn1`, the “Percent Effect” value was -12.1%.
In the case of `CN(Cc1cccc2cccnc12)C1CCS(=O)(=O)C1.O=C(O)CC(O)(CC(=O)O)C(=O)O` (stereo not drawn), the “Percent Effect” value was 164.7%.
With `Cc1cc(C(=O)NCc2ccc(N3CCCC(C(N)=O)C3)cc2)[nH]n1` (stereo not drawn) the “Percent Effect” value was -1.321%.
For `CC(Cn1ccnc1)NC(=O)N1CCN(Cc2cccs2)CC1` (stereo not drawn), the “Percent Effect” value was 97.63%.
For `CCOC(=O)c1coc(N2CCC(C(O)CC(C)C)CC2)n1` (stereo not drawn), the “Percent Effect” value was -3.785%.
`CN(C)Cc1nn(C)c2c1CN(C(=O)Nc1ccc(F)cc1)C2` was tested, and the “Percent Effect” value was -7.35%.
`OC(CNc1cncc(OCc2ccccc2)n1)c1ccco1` (stereo not drawn) was tested, and the “Percent Effect” value was 3.469%.
For `O=C(Nc1ccc(Cl)cc1C(=O)NCCN1CCOCC1)c1ccco1`, the “Percent Effect” value was 134.1%.
In the case of `O=C(Cc1ccccn1)N1CCC2(CCCN(CC3CCOCC3)C2)C1` (stereo not drawn), the “Percent Effect” value was -4.093%.
`Cc1cc(C)n(CC2CCCN2CCCS(N)(=O)=O)n1` (stereo not drawn) was tested, and the “Percent Effect” value was -6.761%.
For `Cc1oc(-c2cccc(F)c2)nc1CN1CCOCS1(=O)=O`, the “Percent Effect” value was -0.8413%.
For `Cc1nc2c(cc1C(=O)O)CCN(CC1CC1)CC2.O=C(O)C(F)(F)F.O=C(O)C(F)(F)F`, the “Percent Effect” value was -6.324%.
For `Cc1cnn(CCNCCCOc2ccc(C#N)cc2)c1`, the “Percent Effect” value was 4.876%.
In the case of `FC(F)(F)C1CCCn2c(CNCc3ccco3)nnc21` (stereo not drawn), the “Percent Effect” value was 4.38%.
In the case of `Cc1ncnc2c1CCN(C(=O)c1ccncc1F)CC2.O=C(O)C(F)(F)F`, the “Percent Effect” value was -20.75%.
For `CC(NC(=O)N1CCN(c2cccs2)CC1)c1ccncc1` (stereo not drawn), the “Percent Effect” value was -4.876%.
With `O=C(O)c1ccc(Cc2cccc(F)c2)nc1` the “Percent Effect” value was 176.5%.
`Cn1nc(CN2CCCC2)c2c1CN(c1cnccn1)CC2.O=C(O)C(F)(F)F.O=C(O)C(F)(F)F` was tested, and the “Percent Effect” value was 110%.
In the case of `Cc1ccc(C)n1-c1ccc(C(=O)NCCNc2ncccn2)cc1`, the “Percent Effect” value was 4.736%.
For `Cn1cnc2c1C(COCc1cccnc1)N(Cc1ccccc1)CC2` (stereo not drawn), the “Percent Effect” value was 2.197%.
`CC(C)NC(=O)N1CCC2(C1)CN(c1ccsc1)C(=O)CN2C.O=C(O)C(F)(F)F` (stereo not drawn) was tested, and the “Percent Effect” value was -13.82%.
`Cc1cccnc1CN1CCN(C(=O)c2cnn(C(C)C)c2)CC1` was tested, and the “Percent Effect” value was 94.71%.
In the case of `CNC(=O)c1cccc(NC(=O)NCc2ccccc2)c1C`, the “Percent Effect” value was 3.946%.
With `c1ccc(-c2nnn3c2COC(CNCC2CC2)C3)cc1` (stereo not drawn) the “Percent Effect” value was -10.69%.
